Screens from PubChem BioAssay.
GPT2 inhibitor: blocks human glutamate pyruvate transaminase 2; Recombinant GPT2, coupled pyruvate oxidase/HRP Amplex Red fluorescence; Potency, µM (doses to about 57.7 µM), inactives show at the highest dose activity change, negative = inhibition, actives largely listed as inhibitors; 0.25% of 100,000 active; AID 1671188; further: on the % scale 0 is the no-effect control and ±100 the full control effect; nearly all actives have a fitted effect of over 60% in size
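Inhibition is scored from Amplex Red fluorescence generated when pyruvate oxidase and HRP act on pyruvate released by GPT2. Reactions contain 10ng/uL enzyme, 250uM a-KG and 2mM L-alanine and run 30 min at room temperature.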
HEK293 tox: HEK 293 cell cytotoxicity. HEK 293 viability, ATP luminescence (CellTiter-Glo), 48-72 h. Potency, µM (top dose mostly 115 µM), without a hit: at the highest dose activity change, negative = cytotoxicity, usual class: inhibitors. 6.6% of 94,000 active. AID 1345083; further: on the % scale 0 is the no-effect control and ±100 the full control effect; nearly all actives have a fitted effect of over 60% in size
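Read-out: CellTiter-Glo ATP luminescence. Cells: HEK 293, 250 cells/well. Exposure: 48 or 72 hr, 37 degree Celsius.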
NPR1 antag: antagonists of human natriuretic peptide receptor Npr1; 1.6% of 76,000 active; AID 1347048; HEK293 hNpr1 GloSensor cGMP, ANP-stimulated luminescence; Potency, µM (doses to about 46.3 µM), inactives show at the highest dose activity change, negative = inhibition, most hits filed as inhibitors; P16066; calls by dose curve; further: on the % scale 0 is the no-effect control and ±100 the full control effect; nearly all actives have a fitted effect of over 60% in size
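Compound pre-incubated 30 min at room temperature on GloSensor-loaded HEK293 cells stably carrying hNpr1 and the pGS-40F cGMP biosensor. Stimulation uses hNppA at 0.1 nM final; luminescence is taken at baseline and 20 min post-agonist.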
FLuc inh: inhibitors of firefly (Photinus pyralis) luciferase; AID 1347043; Potency, µM (doses to about 115 µM), actives largely listed as inhibitors; P08659; purified P. pyralis luciferase, luminescence, biochemical; 2.5% of 76,000 active; further: on the % scale 0 is the no-effect control and ±100 the full control effect; nearly all actives have a fitted effect of over 65% in size
Target sequence (P08659 whole entry, looked up): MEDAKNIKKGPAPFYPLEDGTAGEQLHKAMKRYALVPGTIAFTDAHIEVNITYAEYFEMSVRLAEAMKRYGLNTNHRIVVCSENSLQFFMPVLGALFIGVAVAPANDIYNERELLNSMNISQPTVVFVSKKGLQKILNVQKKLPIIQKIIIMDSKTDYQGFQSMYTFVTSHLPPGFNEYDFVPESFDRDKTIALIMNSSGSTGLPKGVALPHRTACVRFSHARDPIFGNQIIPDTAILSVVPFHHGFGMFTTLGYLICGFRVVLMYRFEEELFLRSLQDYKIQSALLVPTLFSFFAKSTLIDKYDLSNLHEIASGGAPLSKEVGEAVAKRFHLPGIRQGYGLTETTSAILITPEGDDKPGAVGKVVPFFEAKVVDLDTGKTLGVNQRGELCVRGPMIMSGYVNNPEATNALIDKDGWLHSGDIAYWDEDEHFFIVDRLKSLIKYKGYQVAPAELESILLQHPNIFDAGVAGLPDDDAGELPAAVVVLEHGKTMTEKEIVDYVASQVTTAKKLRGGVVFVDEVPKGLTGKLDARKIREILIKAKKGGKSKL
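Inhibitors were tested against purified firefly luciferase in a biochemical, low-substrate format (both substrates at 10uM) and luminescence measured with a CCD imager.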
NIH3T3 tox: kills NIH 3T3 cells. Potency, µM (doses to about 96.7 µM), inactives show top-dose activity change, negative = cytotoxicity, most hits filed as inhibitors. NIH 3T3 viability, CellTiter-Glo ATP luminescence, 48-72 h. 4.3% of 94,000 active; further: on the % scale 0 is the no-effect control and ±100 the full control effect; nearly all actives have a fitted effect of over 55% in size
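First NIH 3T3 cells are plated at 400 cells/well; next compound is pinned in; then plates incubate 48 or 72 hr at 37 °C; finally CellTiter-Glo is added and luminescence read after 10 min.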
Npr1 antag conf: hNpr1 antagonism, confirmation assay. Potency, µM (titrated, usually from 57.6 µM), for inactives: at the highest dose activity change, negative = inhibition, actives largely listed as inhibitors. shares compounds with NPR1 antag. HEK293 hNpr1 cGMP GloSensor luminescence, ANP-stimulated. 76% of 1,400 active; calls by dose curve; further: nearly all actives have a fitted effect of over 70% in size
NPR2 antag: selectivity test of Npr1 antagonists against human Npr2; shares compounds with NPR1 antag; HEK293 hNpr2 GloSensor cGMP luminescence, CNP-stimulated; Potency, µM (titrated, usually from 57.6 µM), for the others: top-dose activity change, negative = inhibition, actives largely listed as inhibitors; 67% of 1,400 active; calls by dose curve; further: nearly all actives have a fitted effect of over 70% in size
FLuc inh counter: inhibits firefly luciferase, false Npr1 antagonist flag; Potency, µM (doses to about 57.6 µM), without a hit: at the top dose activity change, negative = inhibition, usual class: inhibitors; 0.7% of 1,400 active; purified FLuc enzyme, luminescence, Km substrate; shares compounds with NPR1 antag; AID 1347047; further: 0% is about no effect
GloSensor ctrl: reduces cGMP signal in GloSensor control cells. Potency, µM (series often up to 57.6 µM), for the others: top-dose activity change, negative = inhibition, most hits filed as inhibitors. AID 1347051. shares compounds with NPR1 antag. HEK293 GloSensor cGMP, SNP-stimulated, luminescence. 69% of 1,400 active; calls by dose curve; further: on the % scale 0 is the no-effect control and ±100 the full control effect; nearly all actives have a fitted effect of over 70% in size
Numbers without * were called inactive; i = inactive; ? = inconclusive; / = not tested or not shown; [ ] = another dose, or the depositor's remark. A selection: hits, their analogues and other compounds. The true share with any hit is near 10%. Unless noted, the call rests on the fitted dose curve; in most records, active means well fitted curve in the direction sought with a large enough effect; inconclusive means small, poorly fitted or top-dose-only effect, or another doubt; inactive means no such curve, though single readings can be large; an effect the other way counts as inactive or inconclusive. Potency means the concentration at half of the fitted maximal effect.

SMILES	GPT2 inhibitor	HEK293 tox	NPR1 antag	FLuc inh	NIH3T3 tox	Npr1 antag conf	NPR2 antag	FLuc inh counter	GloSensor ctrl
CC1=C(C(=O)OC(C)C)C(c2ccccc2F)N2C(CC(=O)N3CCCC3)=CSC2=N1 (centres undefined)	i	-26%	?	i	-4%	?	?	1%	?
COc1ccccc1-c1ncc(CNc2cc(C3CC(O)C3)ncn2)s1 (centres undefined)	4%	32µM*	7.1µM*	i	-64%	8.6µM*	12µM*	-27%	6.9µM*
CC(CCc1ccco1)NC(=O)CN1CCCc2nc(-c3ccccc3)ncc2C1=O (centres undefined)	i	?	?	i	?	?	?	2%	?
Cc1ccc(C(=O)N[C@H]2CO[C@H]3[C@@H]2OC[C@@H]3n2nnnc2Oc2ccccc2)cc1	-5%[88.5 µM]	?	8.9µM*	i	?	11µM*	16µM*	1%[86.2 µM]	9.9µM*
CCOc1ccc(C(=O)N2CCC(Cc3nc(-c4ccc(OC)cc4)no3)CC2)cc1OCC	i	40µM*	6.3µM*	i	?	11µM*	15µM*	2%	9.7µM*
CCC(CC)C(=O)N1C[C@@H]2CCCN3CCC[C@@H]([C@H]23)[C@H]1CCCC(=O)N1CCOCC1	i	-1%	6%	i	3%	/	/	/	/
Cc1cc(C)cc(NC(=S)N[C@H]2CO[C@H]3[C@@H]2OC[C@H]3OC(=O)NC2CCCCC2)c1	-1%[88.5 µM]	?	-13%[70.6 µM]	i	?	/	/	/	/
COc1ccc(-c2noc(CC3CCN(C(=O)CCc4ccccc4)CC3)n2)cc1	i	35µM*	13µM*	i	?	19µM*	22µM*	0%	17µM*
COc1ccc(CCC(=O)N2CCC(Cc3nc(-c4ccc(F)cc4)no3)CC2)cc1	i	?	5.6µM*	i	?	4.3µM*	11µM*	0%	11µM*
Cc1ccc(C(=O)N2CCCN(C(=O)C3CC3)C(c3ccccc3)CC(=O)NCC2)s1 (centres undefined)	i	-1%	-12%	i	-12%	/	/	/	/
C=CCNC(=O)c1coc(COc2ccc3ccc(OC)cc3c2)n1	i	45µM*	10µM*	i	?	24µM*	22µM*	-11%	22µM*
O=C1NCCCCCCN(Cc2cccc(F)c2)[C@H]2C[C@H](C(=O)N3CCc4ccccc4C3)C[C@@H]12	4%	25µM*	16µM*	i	40µM*	?	?	0%	-13%
O=C(NC1CCCCC1)O[C@@H]1CO[C@H]2[C@@H]1OC[C@@H]2Nc1nccc(-c2cccs2)n1	2%[88.5 µM]	?	10µM*	i	112µM*	5µM*	7.9µM*	4%[86.2 µM]	7µM*
Cc1ccc2nc3n(c2c1)[C@@H](CNCc1ccc2c(c1)OCO2)COC3	-7%[88.5 µM]	?	25µM*	i	?	35µM*	35µM*	0%[86.2 µM]	31µM*
CC1Oc2ccc(NC(=O)c3ccc(F)cc3F)cc2CN(CCc2ccccc2)C1=O (centres undefined)	-8%	?	3%	i	-26%	/	/	/	/
CCCCCC(=O)N1C[C@@H](C(N)=O)[C@@H]2Oc3ccc(Cl)cc3[C@@H]21	/	?	/	/	-30%	/	/	/	/
CC(C)c1ccc(CC(=O)N2CCCc3ncc(C(=O)Nc4ccccc4)cc32)cc1	0%[88.5 µM]	28µM*	3.5µM*	i	28µM*	5.6µM*	6.3µM*	3%[86.2 µM]	5µM*
Cc1ccc(C2=NC3(CCN(C(=O)Cc4ccc(Cl)cc4)CC3)ON2)cc1	i	-25%	-3%	i	-21%	/	/	/	/
Cc1ccc(C(=O)N2CCCN(c3nc4ncccc4o3)CC2)cc1	i	-18%[172 µM]	1%[70.6 µM]	i	-19%[138 µM]	/	/	/	/
O=C(Cc1cccc(F)c1)N1CCC2(CC1)N=C(c1ccc(Cl)cc1)NO2	-13%	?	?	i	?	24µM*	?	3%	24µM*
O=C(Nc1ccc(Oc2ccccc2)cc1)N[C@H]1CO[C@H]2[C@@H]1OC[C@@H]2n1nnnc1Oc1ccc(-n2ccnc2)cc1	1%	40µM*	11µM*	i	?	22µM*	22µM*	-1%	17µM*
O=C(c1ccccc1F)N1CCCCCC1c1nnc(-c2ccccc2)o1 (centres undefined)	2%	?	1%	i	?	/	/	/	/
CC1CCC2(CC1)NC(=O)N(CC(=O)Nc1ccccc1Cl)C2=O (centres undefined)	2%	?	5%	i	?	/	/	/	/
COc1ccc(-c2cc(N3CCCN(C(=O)c4cc(OC)cc(OC)c4)CC3)n[nH]2)cc1	-30%	?	-15%	i	-25%	/	/	/	/
O=C(Cc1ccsc1)N1CCC(Cc2nc(-c3ccc(F)cc3)no2)CC1	?	?	5µM*	i	?	4.8µM*	4.8µM*	3%	3.9µM*
SMILES	GPT2 inhibitor	HEK293 tox	NPR1 antag	FLuc inh	NIH3T3 tox	Npr1 antag conf	NPR2 antag	FLuc inh counter	GloSensor ctrl
CCc1cccc(Nc2nc(-c3ccc(OC)c(OC)c3)no2)c1	i	?	-14%	?	?	/	/	/	/
O=C(Cc1cccc(F)c1)N1CCC(Cc2nc(-c3cnccn3)no2)CC1	1%	-8%	6%	i	?	/	/	/	/
COCc1nc(-c2ccc(OC3CN(C(=O)Cc4ccccc4)C3)cc2)no1	-2%	?	-24%	i	?	/	/	/	/
COc1ccc(NC(=O)Cn2c(N(C)Cc3ccccc3)nc(C)cc2=O)cc1OC	i	?	4.5µM*	i	?	6.9µM*	11µM*	2%	7.7µM*
O=C(NCc1ccccn1)c1nc2sccn2c1-c1ccc(F)cc1	i	-22%	/	/	?	/	/	/	/
COc1ccc2ccc(OCc3nc(C(=O)N4CCC(NC(C)=O)CC4)co3)cc2c1	4%	?	-23%	i	?	/	/	/	/
Cc1ccc(-c2cc(C(=O)NCCc3ccc(F)cc3)c3cnn(C)c3n2)cc1	?	?	/	/	-27%	/	/	/	/
